The text below walks through data of PubChem BioAssay AID1347069 (National Center for Advancing Translational Sciences (NCATS), 2019).

The campaign covered roughly 44,000 compounds. Fewer than 10 were called active. Calls follow the shape of the dose curve; as a rule, active = well fitted inhibition curve with a large enough effect; inconclusive = small, poorly fitted or top-dose-only effect; inactive = flat fitted curve, though single readings scatter. Not all results are given here.
Potency is read from the fitted curve at half-maximal effect.

Tumor susceptibility gene 101 protein (Homo sapiens), sequence (Q99816 whole entry, looked up): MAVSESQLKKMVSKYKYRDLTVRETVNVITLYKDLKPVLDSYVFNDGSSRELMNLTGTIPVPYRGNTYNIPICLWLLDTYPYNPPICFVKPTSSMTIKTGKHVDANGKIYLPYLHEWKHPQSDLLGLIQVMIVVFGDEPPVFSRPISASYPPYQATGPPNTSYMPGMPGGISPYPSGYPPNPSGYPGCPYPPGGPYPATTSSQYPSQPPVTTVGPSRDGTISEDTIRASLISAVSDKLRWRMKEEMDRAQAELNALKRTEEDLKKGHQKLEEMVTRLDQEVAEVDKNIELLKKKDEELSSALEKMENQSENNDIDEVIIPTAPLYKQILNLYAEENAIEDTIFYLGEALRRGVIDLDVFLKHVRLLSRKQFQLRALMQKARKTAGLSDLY

This experiment concerns the target Tumor susceptibility gene 101 protein (Homo sapiens) (UniProt Q99816). Kind of experiment: qHTS Validation Assay for Inhibitors of HIV-1 Budding by Blocking the Interaction of PTAP/TSG101: Sytravon Library Screen. As to activity change, negative = inhibition: 0% is about no effect. As to conditions: Fluorescence polarization, FITC-PTAP peptide/Tsg101, 20 min; series mostly up to 115 µM; activity change, negative = inhibition: at the top concentration. The source says:
Stages of the HIV-1 replication cycle, specifically virus assembly and release, provide underexploited targets for the development of novel antiviral inhibitors. The late stages of HIV-1 replication are mediated by the Gag precursor protein, Pr55Gag. Expression of Pr55Gag is both necessary and sufficient for the production of virus-like particles from Gag-expressing cells. The Gag protein hijacks key host proteins involved in endocytic machinery of the host cell to promote endosomal processing and viral budding. The budding process requires a direct interaction between a […] (PTAP) motif in the p6 domain of Gag and the cellular endosomal sorting protein known as Tsg101. In this way, the Gag PTAP motif promotes the host cells to recruit viral particles to the plasma membrane where the new viral particles are released, effectively turning the host cells into viral factories. A fluorescence polarization assay has been developed to quantitatively measure the PTAP-Tsg101 interaction which can be used to screen for inhibitors of this interaction. This assay was run against the NCGC Sytravon Library collection. NIH Molecular Libraries Probe Production Network [MLPCN] NIH Chemical Genomics Center [NCGC] Grant: R03 MH087464-01A1 PI Name: Dr. Eric Freed, NCI
Two uL of the Tsg101 binding domain in buffer (10 mM HEPES pH 7.5; 0.15 M NaCl, 0.01% Tween 20; 3 mM EDTA;0.1 mM TCEP) was dispensed into Greiner black MB 1536-well plates (final concentration 10 uM). Then, 23 nL of compounds or DMSO were delivered to each well using a pin tool. Finally, 2 uL of a FITC-labeled peptide containing the PTAP motif (1) in the same buffer was dispensed (50 nM final concentration) and the binding was allowed to proceed for 20 min. at r.t. Fluorescent polarization was determined using FITC excitation and polarized emission filters on a Perkin Elmer Envision. Assay cut-off (positive/negative criteria): Actives defined by CRC class, <25 µM; Efficacy <60% inhibition. The total fluorescent intensity from S and P channels will be used to flag fluorescent compounds.
Background: qHTS replaces the single test concentration by a dilution series.
For the compound `O=C(Cn1ncc2c3ccccc3n(Cc3ccccc3)c2c1=O)NC1CCCCCC1`, the “activity change, negative = inhibition” value is -1.3% (inactive).

`CCCCNC(=O)c1cc(-c2ccc(Cl)c(Cl)c2)on1`: the “activity change, negative = inhibition” value was 0.656% (inactive).

As to `Cc1cccc(CNS(=O)(=O)c2ccc(-c3cnc(C4CC4)o3)cc2)c1`, the “activity change, negative = inhibition” value was -0.156% (inactive).

On to `CCc1nnc(SCc2nc(-c3cccc(C)c3)oc2C)c2cc3sc(C)cc3n12`, for which the “activity change, negative = inhibition” value was 0.355% (inactive).

In the case of `CCc1cc2c(cc3c(=O)n(CC(=O)N4CCN(c5cc(Cl)ccc5C)CC4)ncn32)s1`, the “activity change, negative = inhibition” value is -5.09% (inactive).

Take `CCCn1c(NCc2ccccc2F)nc2ccccc21`: the “activity change, negative = inhibition” value is -0.519% (inactive).

Take `COc1ccccc1Nc1nc(N)nc(N)c1S(=O)(=O)c1ccccc1`: the “activity change, negative = inhibition” value is 2.79% (inactive).

With `COc1cc(CNCCSc2nnnn2C)ccc1OCc1ccc(Cl)cc1Cl`, the “activity change, negative = inhibition” value was -9.59% (inactive).

`Cc1ccc(NC2=C(c3ccc(C(F)(F)F)cc3)C(=O)c3ccccc32)cc1F`: the “activity change, negative = inhibition” value was -2.86% (inactive).

Turning to `Cc1c(Cl)cccc1-c1ccc(CNCCCSc2nnnn2C)o1`, the “activity change, negative = inhibition” value was 0.191% (inactive).

Take `COc1ccc(OC)c(NC(=O)CSC2=Nc3ccccc3C3=NC(CC(=O)NCc4ccc(F)cc4)C(=O)N23)c1` (configuration not stated): the “activity change, negative = inhibition” value was 1.59% (inactive).

For `CCN1CCN(C(c2ccc(C)cc2)c2c(O)cc(C)n(Cc3ccco3)c2=O)CC1` (configuration not stated), the “activity change, negative = inhibition” value was -3.55% (inactive).

Turning to `Cc1ccc(CCNC(=O)c2ccc3c(c2)N(Cc2cc(C)ccc2C)C(=O)c2ccccc2S3=O)cc1` (configuration not stated), the “activity change, negative = inhibition” value was 1.61% (inactive).

For `CC1CCCN(Cc2c(O)ccc3c(=O)c(Oc4ccc(C(C)(C)C)cc4)c(C(F)(F)F)oc23)C1` (configuration not stated), the “activity change, negative = inhibition” value was -0.105% (inactive).

As for `CCOc1ccc(NC(=O)Cn2c(=O)n(CCCC(=O)NCc3ccc4c(c3)OCO4)c(=O)c3ccccc32)cc1`, the “activity change, negative = inhibition” value was -2.28% (inactive).

As for `CCCCn1c(=O)c2oc3ccccc3c2n(CC(=O)Nc2ccccc2OC)c1=O`, the “activity change, negative = inhibition” value was 3.66% (inactive).

Turning to `CCCN1C(=O)C(O)(CC(=O)c2ccc(CC)cc2)c2cc(Br)ccc21` (configuration not stated), the “activity change, negative = inhibition” value was -0.282% (inactive).

Consider `O=C(Nc1ccc(Oc2ccccc2)cc1)C1CCN(S(=O)(=O)c2ccc(Cl)cc2)CC1`, for which the “activity change, negative = inhibition” value is -2.62% (inactive).

For the compound `CCOC(=O)C1CCN(c2nc3c(S(=O)(=O)c4ccc(CC)cc4)nnn3c3ccc(Cl)cc23)CC1`, the “activity change, negative = inhibition” value was 3.23% (inactive).

Turning to `COc1ccc(CNC(=O)CS(=O)Cc2nc(-c3cccc(C)c3)oc2C)cc1` (configuration not stated), the “activity change, negative = inhibition” value was 0.25% (inactive).

With `Cn1c(=O)c2c(ncn2CC(=O)Nc2cccc(C(F)(F)F)c2)n(C)c1=O`, the “activity change, negative = inhibition” value is -3.44% (inactive).

On to `CCCCN(C)CCCNC(=O)CN1N=C(c2ccc(OC)cc2)CCC1=O`, for which the “activity change, negative = inhibition” value is 1.5% (inactive).

Turning to `CCCN(CCC)CCCNC(=O)Cn1cc2c(n1)-c1c(oc(C(=O)N3CCCC3)c1C)CC2`, the “activity change, negative = inhibition” value is 0.792% (inactive).

As to `O=C(C1CCC(Cn2c(=O)c3sccc3n(Cc3ccccc3F)c2=O)CC1)N1CCCCC1` (configuration not stated), the “activity change, negative = inhibition” value is -6.37% (inactive).

Take `CCc1cccc(C)c1NS(=O)(=O)c1ccc(-c2cc(C)no2)s1`: the “activity change, negative = inhibition” value is 0.67% (inactive).

As to `CCN1CCN(CCCNC(=O)c2ccc3c(c2)sc2nc(-c4ccc(OC)cc4)cn23)CC1`, the “activity change, negative = inhibition” value was -0.122% (inactive).

As to `O=C(c1ccco1)n1nc(-c2ccc(Cl)cc2)nc1NCc1ccccc1`, the “activity change, negative = inhibition” value was -4.62% (inactive).

Take `O=C(CSc1nc2ccccc2nc1Cc1ccccc1)N1CCCCC1`: the “activity change, negative = inhibition” value was -0.453% (inactive).

For the compound `COc1cccc(C(=O)c2sc3nc(-c4ccccc4)cc(C(F)(F)F)c3c2N)c1`, the Potency is 28.2 µM (active).

As to `CCCCNC(=O)C1CCCN(c2nnc(C)c3c(C)n(-c4ccc(Cl)cc4)nc23)C1` (configuration not stated), the “activity change, negative = inhibition” value was -6.8% (inactive).

Turning to `CC(C)c1ccc(OCC(=O)N(Cc2ccc(N(C)C)cc2)C2CCS(=O)(=O)C2)cc1` (configuration not stated), the “activity change, negative = inhibition” value was -7.04% (inactive).

Consider `Cc1cc(C)c(NC(=O)CN2C(=O)c3cccnc3Oc3ccc(Cl)cc32)c(C)c1`, for which the “activity change, negative = inhibition” value is 0.363% (inactive).

For `O=C(O)c1ccc(Nc2nc(-c3ccccc3)c3cc(Br)ccc3n2)cc1`, the “activity change, negative = inhibition” value was -17.5% (inactive).

On to `CCOc1cccc(C(=O)Nc2nnc(S(=O)(=O)N(C)c3ccc(C)cc3)s2)c1`, for which the “activity change, negative = inhibition” value is 4.37% (inactive).

`O=C(c1ccc2c(c1)N(Cc1ccccc1)C(=O)c1ccccc1S2(=O)=O)N1CCC(Cc2ccccc2)CC1`: the “activity change, negative = inhibition” value was -1.43% (inactive).

With `COc1cccc(C(=O)NCC(=O)OCc2cc(=O)n3ccsc3n2)c1`, the “activity change, negative = inhibition” value is 1.45% (inactive).

On to `CCc1cc2c(-c3ccccc3)cc(=O)oc2c2c1OCN(Cc1ccc(C)cc1)C2`, for which the “activity change, negative = inhibition” value was -3.39% (inactive).

For `COc1cccc(Cn2c(SCc3ccc(C(=O)N4CCC(C)CC4)cc3)nc3ccncc32)c1`, the “activity change, negative = inhibition” value was -3.99% (inactive).

Consider `Cc1ccc(C2c3[nH]c4ccccc4c3CCN2C(=O)c2cccc(C)c2)cc1` (configuration not stated), for which the “activity change, negative = inhibition” value was 0.206% (inactive).

On to `COc1cccc(C(=O)Nc2ccc(-c3cc(C(F)(F)F)nn3-c3ccccc3)cc2)c1`, for which the “activity change, negative = inhibition” value is -5.37% (inactive).

`COc1ccc(CNC(=O)c2cc3c(=O)[nH]c4ccccc4c3s2)cc1`: the “activity change, negative = inhibition” value is -0.283% (inactive).

With `COc1ccc(-n2c(SCC(=O)Nc3ccc(Cl)c(C)c3)nc3n[nH]c(C)c3c2=N)cc1`, the “activity change, negative = inhibition” value was -0.559% (inactive).

In the case of `COC(=O)c1ccc(NC(=O)c2cnn(-c3ccc(Cl)cc3)c2C2CCN(C(=O)OC(C)(C)C)CC2)cc1`, the “activity change, negative = inhibition” value is -0.729% (inactive).

For the compound `CSc1cccc(NC(=O)CN2C(=O)CCc3cc(S(=O)(=O)N4CCCCC4)ccc32)c1`, the “activity change, negative = inhibition” value was -4% (inactive).

As for `COc1cccc(CNC(=O)c2ccc3c(Cl)c4c(nc3c2)CCCC4)c1`, the “activity change, negative = inhibition” value is 3.82% (inactive).

As to `Cc1cn(C)c(CC(=O)NCc2ccccc2)c1C(=O)O`, the “activity change, negative = inhibition” value is -6.7% (inactive).

`N#Cc1nc(/C=C/c2ccc(F)cc2)oc1NC1CCCCC1`: the “activity change, negative = inhibition” value is 0.943% (inactive).
